{"source": "PubChem BioAssay AID652067", "about": "(The Scripps Research Institute Molecular Screening Center, 2013)", "note": "The campaign covered roughly 370,000 compounds. About 5,400 (1.5%) were called active. This is one part of a sample in which actives are shown more often than they occur. A number with no mark means an inactive call.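 Rule for the calls: active = activation above the mean of all tested compounds plus 3 SD (cut at about 5.5% in these data); inactive = the rest.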", "data": [{"test_system": "DAF-12 nuclear receptor (Haemonchus contortus)", "assay": "hcDAF-12 driven luciferase reporter activation – cell-based, luminescence, HEK293, lit1-tk-luc reporter, primary screen (AID 652067);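 note: 100% = response to 3 µM Δ7-dafachronic acid high control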", "settings": "HEK293 hcDAF-12 lit1-tk-luc reporter, at 6.8 µM, stronger effect = higher value, 0% DMSO, 100% Δ7-dafachronic acid", "values": [{"compound": "CCc1c(-c2ccccc2OC)ncn1CCc1ccccc1OC", "activation": "-2.85%"}, {"compound": "Cc1cc(NS(=O)(=O)c2ccc(NC(=O)CSc3nnc(-c4ccc(C(C)(C)C)cc4)n3Cc3ccco3)cc2)nc(C)n1", "activation": "-0.89%"}, {"compound": "O=C(CCOc1ccccc1)NCc1ccccc1", "activation": "0.79%"}, {"compound": "O=C(NCCC1=CCCCC1)C1CCN(S(=O)(=O)c2ccc(Cl)s2)CC1", "activation": "-1.29%"}, {"compound": "O=C(c1ccncc1)N1CC[C@H]2[C@H](CCCN2Cc2ccc(F)cc2)C1", "activation": "-1.38%"}, {"compound": "CCOCCCNC(=O)C(NC(=O)CNC(=O)c1ccccc1)c1ccc(OC)cc1", "note": "(centres undefined)", "activation": "1.22%"}, {"compound": "CCC(=O)OCCCN1C(=O)CCC12CCC(c1ccccc1)CC2", "note": "(centres undefined)", "activation": "-1.9%"}, {"compound": "Cc1cc(Br)cn2c(Cc3ccccc3C(F)(F)F)c(-c3ccc(C#N)cc3)nc12", "activation": "0.68%"}, {"compound": "N#Cc1ccccc1OC[C@@H](O)CN1CCC(C(O)(c2ccccc2)c2ccccc2)CC1", "activation": "-1.36%"}, {"compound": "CC(=O)Nc1cccc(C(=O)OCC(=O)c2ccc3c(c2)OCO3)c1", "activation": "8.29% (active)"}, {"compound": "CCS(=O)(=O)N1Cc2ccccc2CC1C(=O)Nc1ccc(OC)cc1OC", "note": "(centres undefined)", "activation": "-0.97%"}, {"compound": "O=C(COc1ccccc1Cl)Nc1ccc(C(=O)c2ccc(C(=O)O)cc2)cc1", "activation": "-0.48%"}, {"compound": "CN(C(=O)Cn1nnc(-c2ccc(F)cc2)n1)C1CCS(=O)(=O)C1", "note": "(centres undefined)", "activation": "0.43%"}, {"compound": "CCC[C@H]1C(=O)CC[C@@]23CCCN2C(=O)CCC[C@@H]13", "activation": "0.52%"}, {"compound": "O=C(NCc1ccccc1)[C@H]1CCCN1C(=O)[C@H]1CCCN1C(=O)c1cc(F)cc(F)c1", "activation": "0.44%"}, {"compound": "O=S(=O)(c1ccccc1)N1CCC(c2nc3ccccc3o2)CC1", "activation": "2.42%"}, {"compound": "Cn1c(=O)c(Sc2ccc(Cl)cc2)c(O)c2ccccc21", "activation": "2.05%"}, {"compound": "COC(=O)[C@]12C[C@H](CC(=O)NCc3ccc(OC)c(OC)c3)C(=O)N(Cc3ccccc3)C1=C[C@H](C(C)C)O[C@@H]2C1CC1", "activation": "-0.82%"}, {"compound": "Cc1cc2c(nc1C)CCCN2C", "activation": "1.19%"}, {"compound": "COc1ccc(C(=O)OCCN2CCN(C3CN(Cc4cn(Cc5ccccc5F)nn4)S(=O)(=O)C3)CC2)cc1OC", "note": "(centres undefined)", "activation": "-3.13%"}, {"compound": "CCN(CC)C(=O)CC[C@@H]1CC[C@]2(CCCN(S(=O)(=O)C3CCCCC3)C2)O1", "activation": "-3.16%"}, {"compound": "O=C1NC(Nc2nc3ccccc3s2)(C(F)(F)F)C(=O)N1C1CCCCC1", "note": "(centres undefined)", "activation": "2.82%"}, {"compound": "CCOCCCNC(=O)C(NC(=O)CNC(=O)c1ccccc1)c1ccc(C)cc1", "note": "(centres undefined)", "activation": "-0.9%"}, {"compound": "O=C(c1cc2ccccc2o1)N1CCN(Cc2ccccc2)CC1", "activation": "-2.1%"}, {"compound": "O=C(C(=O)N1CCC(CNS(=O)(=O)Cc2ccccc2)CC1)c1cc2ccccc2o1", "activation": "-0.72%"}, {"compound": "COC(=O)c1c(NC(=O)COC(=O)[C@@H](NS(=O)(=O)c2ccccc2)C(C)C)sc2c1CCC2", "activation": "1.86%"}, {"compound": "O=C(CSc1nnc(-c2c[nH]c3ccccc23)o1)c1ccccc1", "activation": "-0.49%"}, {"compound": "COC(=O)N1Cc2ccnnc2CC1c1ccccc1Br", "note": "(centres undefined)", "activation": "-2.69%"}, {"compound": "NNC(=O)C1CCCn2c1nc1sc3c(c1c2=O)CCCC3", "note": "(centres undefined)", "activation": "8.63% (active)"}, {"compound": "Nc1ccc2[nH]c(=S)sc2c1", "activation": "7.75% (active)"}, {"compound": "O=C(Nc1cccn(Cc2c(Cl)cccc2Cl)c1=O)c1ccc(Cl)cc1", "activation": "-0.98%"}, {"compound": "N=c1c2c3c(sc2nc2n1CCCCC2)CCCC3", "activation": "0.65%"}, {"compound": "Cc1nc(N=C(N)N)nc2c(C)cccc12", "activation": "5.96% (active)"}, {"compound": "C[n+]1ccccc1C1CCCC/C1=N\\Nc1ccc([N+](=O)[O-])cc1[N+](=O)[O-]", "note": "(centres undefined)", "activation": "6% (active)"}, {"compound": "Cc1ccc(OCc2nc3ccccc3n2C)cc1", "activation": "11.3% (active)"}, {"compound": "Cc1ccc(-c2nnc(SCC(=O)Nc3ccc(Oc4ccccc4)cc3)n2Cc2ccco2)cc1", "activation": "-2.76%"}, {"compound": "CCCCCCCCN1C(=O)[C@@H](CC(=O)NCCCC)C[C@@]2(C(=O)OC)C1=C[C@H](C(C)(C)C)O[C@@H]2C", "activation": "2.12%"}, {"compound": "C[C@H](O)[C@@H]1C(=O)N2CCc3c([nH]c4c(-c5ccc6c(c5)OCO6)cccc34)[C@@H]2C[C@@H]1N(C)C(=O)c1ccco1", "activation": "1.47%"}, {"compound": "CCOc1ccc(-n2c(SCC(=O)Nc3cc(C)c(NC(=O)c4ccccc4)cc3OC)nnc2-c2cccs2)cc1", "activation": "-0.56%"}, {"compound": "COc1ccccc1NC(=O)c1ccc(C)s1", "activation": "9.1% (active)"}, {"compound": "CCOc1ccc(NC(=O)CCS(=O)(=O)c2ccc3c(c2)CCCN3C(=O)CC)cc1", "activation": "-1.11%"}, {"compound": "Cc1cc(O)c(Sc2ccccc2)c(=O)o1", "activation": "0.75%"}, {"compound": "C[C@@H]1ON(C)[C@H]2C[C@H]3c4[nH]c5cccc(-c6ccc7c(c6)OCO7)c5c4CCN3C[C@@H]12", "activation": "-1.17%"}, {"compound": "O=C(NC1CCCCN(Cc2cccc(C(F)(F)F)c2)C1=O)c1ccccc1I", "note": "(centres undefined)", "activation": "-2.6%"}, {"compound": "CCOC(=O)c1nc(-c2ccc3c(c2)OCO3)[nH]c1C", "activation": "4.99%"}, {"compound": "COC(=O)C1CN(Cc2cn(Cc3ccc(F)cc3)nn2)CCS(=O)(=O)N1Cc1ccc(Cl)cc1", "note": "(centres undefined)", "activation": "-3.19%"}, {"compound": "Cc1cc(O)cc(O)c1C(=O)Cc1cnn(-c2ccccc2)c1", "activation": "-1.81%"}, {"compound": "O=C(Nc1ncccc1O)c1ccc(C(=O)c2ccccc2)cc1", "activation": "7.52% (active)"}, {"compound": "CCn1c(SCC(C)=O)nc2sc3c(c2c1=O)CCCC3", "activation": "-0.57%"}, {"compound": "COc1ccc(NC(=O)N(C)C[C@@H]2OCCCC[C@@H](C)Oc3ccc(NC(=O)NC4CCCCC4)cc3C(=O)N([C@H](C)CO)C[C@@H]2C)cc1", "activation": "-0.68%"}, {"compound": "COc1ccccc1N(CC(=O)Nc1ccc(C)cc1Cl)S(=O)(=O)c1cccs1", "activation": "-2.56%"}, {"compound": "COc1cc(/C=C/C(=O)n2cnc3ccccc32)cc(OC)c1OC", "activation": "0.33%"}, {"compound": "COC(=O)C1CN(CCc2ccccc2)CCS(=O)(=O)N1Cc1ccc(F)cc1", "note": "(centres undefined)", "activation": "1.33%"}, {"compound": "COc1ccc(C2CC(c3cccs3)=Nc3ccccc3S2)cc1OC", "note": "(centres undefined)", "activation": "7.77% (active)"}, {"compound": "COc1ccc(OC)c(-n2c(=S)[nH]c3cc(C(=O)N4CCCCC4)ccc3c2=O)c1", "activation": "-1.94%"}, {"compound": "COc1ccccc1-c1ccc([C@@H]2C[C@H]3[C@H](CON3C)CN2S(=O)(=O)c2cc(Cl)cc(Cl)c2)cc1", "activation": "1.1%"}, {"compound": "CS(=O)(=O)N(Cc1ccccc1Cl)c1ccc(C(=O)NCc2cccnc2)cc1", "activation": "-2.13%"}, {"compound": "CC(C)Cc1oc(C(=O)O)cc1CN", "activation": "6.53% (active)"}, {"compound": "FC(F)(F)c1nc(-c2ccccc2)ncc1-c1nnnn1-c1ccccc1", "activation": "-4.23%"}, {"compound": "CCOC(=O)c1cn[nH]c1NC(=S)Nc1ccccc1", "activation": "7.58% (active)"}, {"compound": "O=C(Nc1ncccc1O)c1ccc(S(=O)(=O)N2CCCC2)cc1", "activation": "1.37%"}, {"compound": "O=C(Nc1cc(F)cc(F)c1)OC1CCC12CCC(c1ccccc1)CC2", "note": "(centres undefined)", "activation": "1.63%"}, {"compound": "O=C(O)CN1c2cccc3cccc(c23)S1(=O)=O", "activation": "7.97% (active)"}, {"compound": "O=C(Nc1ccccc1)Nc1nc2ccccc2s1", "activation": "15.3% (active)"}, {"compound": "c1ccc(-n2ncc3c(N4CCCC4)ncnc32)cc1", "activation": "6.43% (active)"}, {"compound": "C=CCN(Cc1ccc2c(c1)OCO2)C(C#CC1CC1)C(C)(C)C", "note": "(centres undefined)", "activation": "-0.69%"}, {"compound": "COC(=O)[C@]12C[C@H](CC(=O)NCc3ccccc3)C(=O)N(Cc3ccccc3)C1=C[C@H](COCc1ccccc1)O[C@@H]2C", "activation": "-1.28%"}, {"compound": "S=c1c2[nH]cnc2ncn1CCSc1ncnc2nc[nH]c12", "activation": "-0.28%"}, {"compound": "COC(=O)C1=C(C)N(Cc2ccccc2C(F)(F)F)C(=NCC2CC2)NC1c1cccc(Cl)c1", "note": "(centres undefined)", "activation": "-1.98%"}, {"compound": "Cn1c(=NC(=O)C2CC2)sc2cc(F)cc(F)c21", "activation": "7.5% (active)"}, {"compound": "O=C(C1CCN(S(=O)(=O)c2ccccc2)CC1)N1CCN(C2CCCCC2)CC1", "activation": "-1.68%"}, {"compound": "CC(C)c1cc(C(=O)O)on1", "activation": "-0.85%"}, {"compound": "O=C(NC(Cc1ccccc1)C(=O)O)/C(=C\\c1ccccc1)NC(=O)c1ccco1", "note": "(centres undefined)", "activation": "-0.54%"}, {"compound": "Cc1sc2nc(SCC(=O)c3ccc(O)c(O)c3)n(Cc3ccco3)c(=O)c2c1C", "activation": "-0.45%"}, {"compound": "COc1cccc(C(O)Cc2nc3ccccc3n2C)c1OC", "note": "(centres undefined)", "activation": "-0.39%"}, {"compound": "OC(c1ccccc1)(c1ccccc1)C1CCN(CCCOc2ccc(-c3ccsc3)cc2)CC1", "activation": "0.49%"}, {"compound": "Cc1cccc(NC(=O)c2cc3c(C)nn(-c4ccccc4)c3s2)c1", "activation": "-3.69%"}, {"compound": "Cn1c(CNc2nc(-c3ccccc3)cs2)nnc1SCC(=O)c1ccccc1", "activation": "-0.8%"}, {"compound": "Cc1cccc(C2c3[nH]c4ccccc4c3CCN2C(=O)c2cc(-c3cccn3C)n[nH]2)n1", "note": "(centres undefined)", "activation": "1.83%"}, {"compound": "COc1ccc(C(=O)Nc2sc(C)c(C)c2CN2CCOCC2)cc1", "activation": "7.53% (active)"}, {"compound": "COc1ccc2c(C(C)c3ccc(N)cc3)cn(C)c2c1", "note": "(centres undefined)", "activation": "-0.33%"}, {"compound": "COC(=O)c1cc(C(=O)OC)cc(N2C(=O)CC(N3CCN(c4ccccc4)CC3)C2=O)c1", "note": "(centres undefined)", "activation": "0.25%"}, {"compound": "COc1cccc2cc(C(=O)N(C)C)c(=O)oc12", "activation": "-0.74%"}, {"compound": "CSc1ccc(Oc2cccc3c2S(=O)(=O)N([C@H](C)c2ccccc2)C[C@@H](COCc2ccccc2)O3)cc1C", "activation": "0.01%"}, {"compound": "Nc1ccccc1/C=N\\N=C/c1ccccc1N", "activation": "8.99% (active)"}, {"compound": "O=C(Nc1ccccc1)N1CCN(Cc2nc3ccccc3c(=O)[nH]2)CC1", "activation": "0.3%"}, {"compound": "O=C(c1c(Cl)cccc1Cl)N1CCN(c2cccc3[nH]ccc23)CC1", "activation": "-0.37%"}, {"compound": "Cc1ccc(-n2c(SCC(=O)Nc3ccc4c(c3)OCO4)nnc2-c2ccccn2)cc1", "activation": "-2.82%"}, {"compound": "O=C(NCCc1c[nH]c2ccccc12)OCc1cn(-c2c(F)cccc2F)nn1", "activation": "3%"}]}]}
